# Laboratory results: ChEMBL document CHEMBL3988442, “University of Dundee, Small-Polar-MMV Screening Library” (2021)
# For some assays here: Measured potencies and affinities stand elsewhere.
# Key:
# Parameters in all cases: scale not given: direction of the effect not stated beside the values
# [1] = molecular target: Protein translocase subunit SecA (Escherichia coli (strain K12)) (UniProt P10408); test: Assay to Identify E. coli SecA ATPase Inhibitors; format: functional; conditions: 30 µM
# [2] = molecular target: T1, Ubiquitin-activating enzyme e1, putative (Leishmania donovani (strain BPK282A1)) (UniProt E9BSI1); test: Leishmania donovani Ubiquitin Activating Enzyme (LdE1); format: functional; conditions: 30 µM
# T1 sequence (whole entry): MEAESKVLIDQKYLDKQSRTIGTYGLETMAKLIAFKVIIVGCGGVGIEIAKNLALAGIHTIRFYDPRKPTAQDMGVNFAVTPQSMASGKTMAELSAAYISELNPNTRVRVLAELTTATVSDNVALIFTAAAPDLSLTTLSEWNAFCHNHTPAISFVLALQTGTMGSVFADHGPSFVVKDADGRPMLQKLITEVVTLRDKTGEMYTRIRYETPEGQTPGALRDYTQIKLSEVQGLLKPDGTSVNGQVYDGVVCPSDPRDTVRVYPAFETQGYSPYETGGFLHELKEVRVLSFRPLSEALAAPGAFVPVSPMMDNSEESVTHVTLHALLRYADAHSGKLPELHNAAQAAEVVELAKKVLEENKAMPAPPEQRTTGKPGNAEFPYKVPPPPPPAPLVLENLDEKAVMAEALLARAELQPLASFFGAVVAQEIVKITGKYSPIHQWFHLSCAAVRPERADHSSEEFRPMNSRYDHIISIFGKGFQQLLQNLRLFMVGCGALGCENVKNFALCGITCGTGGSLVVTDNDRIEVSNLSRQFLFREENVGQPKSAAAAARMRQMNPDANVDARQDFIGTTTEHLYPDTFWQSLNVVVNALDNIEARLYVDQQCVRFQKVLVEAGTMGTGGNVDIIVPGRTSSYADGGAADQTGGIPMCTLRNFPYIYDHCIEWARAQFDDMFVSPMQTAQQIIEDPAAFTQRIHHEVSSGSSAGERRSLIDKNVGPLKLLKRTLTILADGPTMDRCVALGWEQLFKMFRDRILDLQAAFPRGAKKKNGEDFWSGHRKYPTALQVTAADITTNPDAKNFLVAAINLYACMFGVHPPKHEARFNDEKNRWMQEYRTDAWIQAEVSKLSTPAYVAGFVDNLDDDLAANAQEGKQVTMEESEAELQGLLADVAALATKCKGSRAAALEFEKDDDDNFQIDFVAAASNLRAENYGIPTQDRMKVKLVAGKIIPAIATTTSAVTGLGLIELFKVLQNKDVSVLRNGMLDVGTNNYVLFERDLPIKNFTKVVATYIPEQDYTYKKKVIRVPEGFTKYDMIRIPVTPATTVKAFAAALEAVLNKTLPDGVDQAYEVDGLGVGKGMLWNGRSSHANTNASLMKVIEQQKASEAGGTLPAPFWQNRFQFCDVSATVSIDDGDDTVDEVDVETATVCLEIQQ
# [3] = molecular target: AMP-activated protein kinase, AMPK (Homo sapiens) (UniProt P54646+O43741+P54619+Q9UGJ0+Q9Y478+Q13131+Q9UGI9); test: AMP-dependent Kinase enzyme assay. An in vitro enzyme assay that detects ADP turnover that is directly proportional to AMPK activity. This uses naive AMPK that is activated during the assay with MK-8722; format: functional; conditions: 30 µM
# [4] = molecular target: Sialic acid-binding Ig-like lectin 9 (Homo sapiens) (UniProt Q9Y336); test: Hs-Siglec9 ALPHAscreen SOP 20170721; conditions: 10 µM
# Sequence of Sialic acid-binding Ig-like lectin 9 (Homo sapiens) (Q9Y336 whole entry): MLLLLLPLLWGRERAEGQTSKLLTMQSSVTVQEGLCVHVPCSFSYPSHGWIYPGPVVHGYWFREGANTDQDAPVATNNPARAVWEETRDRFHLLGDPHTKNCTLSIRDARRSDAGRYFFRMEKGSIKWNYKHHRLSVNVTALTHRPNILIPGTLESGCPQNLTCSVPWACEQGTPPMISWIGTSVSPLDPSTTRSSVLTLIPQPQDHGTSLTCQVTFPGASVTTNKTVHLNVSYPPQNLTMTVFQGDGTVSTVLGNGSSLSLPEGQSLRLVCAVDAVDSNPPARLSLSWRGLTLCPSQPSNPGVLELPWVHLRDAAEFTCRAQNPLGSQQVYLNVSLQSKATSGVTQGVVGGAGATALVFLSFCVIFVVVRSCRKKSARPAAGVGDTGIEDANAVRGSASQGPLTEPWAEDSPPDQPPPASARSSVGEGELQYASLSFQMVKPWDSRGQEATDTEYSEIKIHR
# [5] = tested on: Trypanosoma cruzi; test: Trypanosoma cruzi phosphomannomutase and mannose-1-phosphate guanylyltransferase assay; format: functional; conditions: 10 µM
# [6] = molecular target: T2, Arginase-2, mitochondrial (Homo sapiens) (UniProt P78540); test: in vitro enzyme assay to detect the production of urea directly proportional to the activity of Arginase II; format: functional; conditions: 33.3 µM; note: in the data most compounds retested in dose-response had high values
# T2 sequence (whole entry): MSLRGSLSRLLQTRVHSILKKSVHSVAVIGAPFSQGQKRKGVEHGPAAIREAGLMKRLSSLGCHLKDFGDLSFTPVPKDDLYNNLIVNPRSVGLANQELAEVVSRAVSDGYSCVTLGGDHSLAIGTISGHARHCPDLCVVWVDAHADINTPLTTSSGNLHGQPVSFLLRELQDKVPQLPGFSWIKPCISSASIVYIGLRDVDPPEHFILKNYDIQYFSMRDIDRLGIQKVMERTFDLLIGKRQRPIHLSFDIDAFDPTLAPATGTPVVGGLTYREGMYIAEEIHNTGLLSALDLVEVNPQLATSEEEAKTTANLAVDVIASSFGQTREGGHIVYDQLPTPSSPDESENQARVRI
# [7] = molecular target: T3, Proteasome subunit beta (Trypanosoma cruzi) (UniProt O96673); test: Trypanosoma cruzi proteasome chymotrypsin-like activity (TcProtChymo) assay.; note: in the data most compounds retested in dose-response had high values; format: functional; conditions: 9.37 µM
# T3 sequence (whole entry): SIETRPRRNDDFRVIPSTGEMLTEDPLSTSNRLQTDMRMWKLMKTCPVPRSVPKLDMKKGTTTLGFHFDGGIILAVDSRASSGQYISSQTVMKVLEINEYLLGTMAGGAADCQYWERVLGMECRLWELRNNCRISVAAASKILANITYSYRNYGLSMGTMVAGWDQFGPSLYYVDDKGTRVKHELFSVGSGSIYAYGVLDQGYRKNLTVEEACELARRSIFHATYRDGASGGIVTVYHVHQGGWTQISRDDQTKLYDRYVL
# [8] = organism: Homo sapiens; test: To identify inhibition of the IFN signalling (Jak-Stat) pathway via expression of an eGFP reporter gene under the control of an IFN-stimulated response element (ISRE) containing MxA promoter.; format: functional; conditions: 30 µM
# [9] = molecular target: T4, Tyrosyl-tRNA synthetase, putative (Trypanosoma cruzi (strain CL Brener)) (UniProt Q4DSP6); test: Trypanosoma cruzi tyrosyl tRNA synthetase (TcYRS) _High Tyrosine SOP; format: functional; conditions: 30 µM; note: in the data most compounds retested in dose-response had high values
# T4 sequence (whole entry): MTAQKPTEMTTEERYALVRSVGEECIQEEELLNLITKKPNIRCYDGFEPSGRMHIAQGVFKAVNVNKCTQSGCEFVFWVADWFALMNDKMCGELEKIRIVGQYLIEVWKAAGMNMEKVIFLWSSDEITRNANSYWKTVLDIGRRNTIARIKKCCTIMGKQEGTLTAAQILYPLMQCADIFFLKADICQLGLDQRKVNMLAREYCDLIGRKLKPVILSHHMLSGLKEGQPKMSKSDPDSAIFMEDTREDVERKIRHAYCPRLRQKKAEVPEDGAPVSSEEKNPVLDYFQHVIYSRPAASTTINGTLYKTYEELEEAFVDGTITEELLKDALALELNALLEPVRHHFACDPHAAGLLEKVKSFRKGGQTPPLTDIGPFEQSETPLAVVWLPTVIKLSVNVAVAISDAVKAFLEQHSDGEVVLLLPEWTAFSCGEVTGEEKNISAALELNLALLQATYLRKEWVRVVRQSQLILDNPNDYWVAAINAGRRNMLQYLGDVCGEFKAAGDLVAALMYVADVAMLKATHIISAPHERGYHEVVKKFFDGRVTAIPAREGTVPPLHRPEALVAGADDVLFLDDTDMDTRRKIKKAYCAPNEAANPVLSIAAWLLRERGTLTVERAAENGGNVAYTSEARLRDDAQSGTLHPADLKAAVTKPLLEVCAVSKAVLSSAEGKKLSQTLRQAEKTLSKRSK
# [10] = molecular target: T4, Tyrosyl-tRNA synthetase, putative (Trypanosoma cruzi (strain CL Brener)); test: Trypanosoma cruzi tyrosyl tRNA synthetase (TcYRS) SOP; format: functional; conditions: 30 µM
# [11] = molecular target: Chromo domain-containing protein 1 (Saccharomyces cerevisiae (strain ATCC 204508 / S288c) (Baker's yeast)) (UniProt P32657); test: ScCHD-1 Enzyme Inhibition Assay; format: functional; conditions: 30 µM; note: in the data most compounds retested in dose-response had high values
# Sequence of Chromo domain-containing protein 1 (Saccharomyces cerevisiae (strain ATCC 204508 / S288c) (Baker's yeast)) (P32657 whole entry, the tested form may be a part): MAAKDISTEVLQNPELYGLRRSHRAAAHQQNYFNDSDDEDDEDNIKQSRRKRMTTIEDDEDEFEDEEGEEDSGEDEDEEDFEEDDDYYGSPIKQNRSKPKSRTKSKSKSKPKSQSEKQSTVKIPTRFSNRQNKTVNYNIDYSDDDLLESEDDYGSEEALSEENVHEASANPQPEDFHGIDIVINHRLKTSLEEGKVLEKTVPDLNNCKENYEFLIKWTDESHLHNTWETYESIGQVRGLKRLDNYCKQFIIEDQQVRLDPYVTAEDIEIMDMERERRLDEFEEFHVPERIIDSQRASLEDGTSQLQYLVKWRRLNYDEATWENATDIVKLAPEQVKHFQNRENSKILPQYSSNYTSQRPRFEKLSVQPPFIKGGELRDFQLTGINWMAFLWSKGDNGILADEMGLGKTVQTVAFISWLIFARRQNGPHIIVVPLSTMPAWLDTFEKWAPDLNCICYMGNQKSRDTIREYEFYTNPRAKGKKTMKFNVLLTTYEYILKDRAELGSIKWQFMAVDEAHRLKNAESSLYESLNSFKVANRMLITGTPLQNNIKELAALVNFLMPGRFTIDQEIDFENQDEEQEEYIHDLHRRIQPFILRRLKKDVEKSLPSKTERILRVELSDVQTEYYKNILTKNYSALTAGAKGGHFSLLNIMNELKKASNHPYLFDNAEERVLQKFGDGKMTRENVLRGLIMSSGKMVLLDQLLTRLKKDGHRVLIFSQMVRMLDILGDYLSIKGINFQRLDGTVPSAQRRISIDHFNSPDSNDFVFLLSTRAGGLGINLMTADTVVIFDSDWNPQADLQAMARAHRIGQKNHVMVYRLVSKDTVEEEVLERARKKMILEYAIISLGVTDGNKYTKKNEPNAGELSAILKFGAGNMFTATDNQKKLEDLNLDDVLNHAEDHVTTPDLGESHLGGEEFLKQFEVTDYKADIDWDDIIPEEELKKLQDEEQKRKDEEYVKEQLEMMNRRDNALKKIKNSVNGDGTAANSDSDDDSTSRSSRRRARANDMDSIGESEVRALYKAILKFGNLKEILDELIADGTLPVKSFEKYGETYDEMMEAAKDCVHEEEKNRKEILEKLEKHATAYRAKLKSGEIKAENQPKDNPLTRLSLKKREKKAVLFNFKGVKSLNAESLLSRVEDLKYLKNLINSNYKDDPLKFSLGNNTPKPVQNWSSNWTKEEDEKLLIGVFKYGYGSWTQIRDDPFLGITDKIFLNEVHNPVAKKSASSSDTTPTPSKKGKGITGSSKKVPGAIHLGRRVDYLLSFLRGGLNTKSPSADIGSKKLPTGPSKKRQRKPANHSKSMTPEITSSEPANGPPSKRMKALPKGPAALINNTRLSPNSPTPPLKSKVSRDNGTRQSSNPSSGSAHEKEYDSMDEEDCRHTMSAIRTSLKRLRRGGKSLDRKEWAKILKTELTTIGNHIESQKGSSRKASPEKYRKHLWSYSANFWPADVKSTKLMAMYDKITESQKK
# Sequence of Protein translocase subunit SecA (Escherichia coli (strain K12)) (P10408 whole entry): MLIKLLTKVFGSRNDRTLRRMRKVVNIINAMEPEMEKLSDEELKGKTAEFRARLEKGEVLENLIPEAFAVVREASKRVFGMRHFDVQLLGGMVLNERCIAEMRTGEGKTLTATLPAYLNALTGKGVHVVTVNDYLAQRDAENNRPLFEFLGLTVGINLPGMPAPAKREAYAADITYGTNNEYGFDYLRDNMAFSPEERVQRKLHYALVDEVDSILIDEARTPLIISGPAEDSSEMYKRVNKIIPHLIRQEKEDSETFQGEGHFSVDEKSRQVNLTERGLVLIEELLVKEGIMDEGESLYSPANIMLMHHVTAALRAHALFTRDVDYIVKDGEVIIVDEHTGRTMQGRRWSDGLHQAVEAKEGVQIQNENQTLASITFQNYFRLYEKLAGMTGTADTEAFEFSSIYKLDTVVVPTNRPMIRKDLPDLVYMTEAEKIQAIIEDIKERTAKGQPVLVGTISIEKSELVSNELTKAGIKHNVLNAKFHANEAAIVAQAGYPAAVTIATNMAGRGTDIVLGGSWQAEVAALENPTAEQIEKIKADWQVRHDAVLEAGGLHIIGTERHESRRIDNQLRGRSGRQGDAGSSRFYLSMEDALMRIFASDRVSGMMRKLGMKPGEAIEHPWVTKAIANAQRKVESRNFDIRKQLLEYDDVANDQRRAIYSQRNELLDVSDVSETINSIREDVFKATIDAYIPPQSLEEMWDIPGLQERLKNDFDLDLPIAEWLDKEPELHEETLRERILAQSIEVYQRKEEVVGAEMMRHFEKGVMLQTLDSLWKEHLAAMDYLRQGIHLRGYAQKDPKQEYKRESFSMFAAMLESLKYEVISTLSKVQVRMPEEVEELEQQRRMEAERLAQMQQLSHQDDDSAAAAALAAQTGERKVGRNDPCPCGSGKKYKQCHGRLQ
Compound,Percent Effect [1] [%],Percent Effect [2] [%],Percent Effect [3] [%],Percent Effect [4] [%],Percent Effect [5] [%],Percent Effect [6] [%],Percent Effect [7] [%],Percent Effect [8] [%],Percent Effect [9] [%],Percent Effect [10] [%],Percent Effect [11] [%]
Cc1nc(CN2CCCC(NCc3ccsc3)C2)no1 (configuration not stated),1.07,18.2,-3.38,-6.19,-7.3,4.63,16.1,20.4,4.85,12.2,-8.54
CCNC(c1ccc(OC)cc1)c1cccnc1 (configuration not stated),-5.06,-1.27,5.52,9.44,-1.74,-0.645,3.94,6.89,1.04,5.06,-10.2
CCCS(=O)(=O)N1CCN(c2cc(-n3cnc(C)c3C)nc(C)n2)CC1,-2.71,0,2.33,-0.358,-3.25,9.65,3.16,-2.89,1.07,-3.7,2.9
O=C(O)c1csc(S(=O)(=O)N2CCCc3ccc(F)cc32)c1,-6.97,-2.67,-4.41,4.48,0.682,0,6.1,8.48,-13.7,-13.6,-5.31
Cn1cc(CN2CC[C@H]3OCC[C@@H](C(=O)N4CCCCO4)[C@@H]3C2)cn1,-3.19,9.33,-0.147,1.18,-0.982,-6.51,11.3,6.18,2.12,7.69,-4.05
O=C(O)c1ccc(S(=O)(=O)Nc2ccc(Cl)c(F)c2)c(F)c1,-2.14,-2.7,-7.96,15.3,1.04,1.6,-1.08,8.28,-13.3,-18.5,-4.26
COc1ccccc1OCc1cc(C(=O)N2CC(O)C2)n[nH]1,-4.46,4.17,141,-2.11,-0.875,3.09,6.49,1.4,4.21,10.3,-1.24
Cc1cc(C[C@@H]2COC[C@@H]2NC(=O)CN2CCCN(C)CC2)on1,-3.19,16.4,2.04,6.47,6.27,4.54,13.3,4.37,8.6,-55,-6.96
CCc1nc(C2CCCN(C(=O)c3ccc4c(c3)nnn4C)C2)no1 (configuration not stated),-9.33,18.2,-4.8,-5.84,5.19,-4.42,14.3,5.49,-10.5,21.2,-20.9
CC(C)Cc1noc(CN2CCN(C(=O)c3ccco3)CC2)n1,1.31,2.74,2.5,1.08,3.17,0,8.99,5.51,5.21,8.64,-2.76
Cc1ccc(C2(CN3CCCC3)CCNCC2)nc1,-3.03,8.11,-4.02,3.83,2.32,-2.86,11.6,-11.7,10.1,9.76,-0.82
O=C(NCCn1ccc(-c2ccncc2)n1)c1ccncc1,-1.85,5.48,-0.372,8.72,1.57,-0.455,9.58,2.43,2.15,2.5,-2.37
O=C(Nc1ccc(N2CCCC2)nc1)N1CCc2ccccc2C1,-3.4,0,-13.6,2.55,-6.45,3.75,20.7,7.01,15.8,18.3,0.41
Cc1csc(N2CCCN(C(=O)C(C(C)C)n3cncn3)CC2)n1 (configuration not stated),-1.03,13.5,0.997,-3.98,-5.29,3.51,10.9,19.3,6.93,15.8,-2.71
O=C(CCc1cccc(F)c1F)N1CCN(Cc2ccco2)CC1,0.132,2.7,-1.7,9.76,3.48,0.476,10.3,0.925,0.529,-2.44,-2.5
O=C(CCn1ccccc1=O)Nc1ccc(I)cc1,-2.63,2.7,-7.9,21.2,0.684,-0.248,16.6,5.89,1.07,6.17,6.86
CC1N(CC2CC2)C(=O)COC12CCN(Cc1nccs1)CC2 (configuration not stated),-2.73,11,-7.81,11.6,5.56,-2,11.2,-5.88,4.17,6.17,-5.43
Cc1nc(C)c(C(=O)NCCNC(=O)c2ccc(F)cc2F)s1,-1.94,10.8,-1.06,22.4,5.85,-4.25,15.8,16.4,8.91,23.2,-8.6
O=C1NCC[C@]12CN(Cc1ccoc1)C[C@H]2c1ccccc1,4.22,15.6,11.9,-15.6,-8.38,1.94,13.8,11,4.23,6.41,-8.29
CC(O)CN(CC(=O)NC(=O)NC1CC1)c1ccccc1 (configuration not stated),-7.41,15.6,-2.19,-7.69,-2.64,-3.16,3.64,6.08,5.71,2.35,-17.8
CC(C)(C)c1ncc2c(n1)CN(C(=O)c1ccc(-c3nc[nH]n3)cc1)C2,-4.17,19.2,-3.06,7.66,4.37,1.2,6.76,-4.4,7.29,21,-8.9
CN(CCN1CCOCC1)C(=O)CCc1cccc(Cl)c1,-0.257,13.2,-2.72,-7.75,-4.58,-9.47,12.2,17.3,1.06,7.79,-4.62
